# Results published in PubChem BioAssay (NCATS).
# Results filed as inconclusive are left out. Active and inactive are the calls of the source. Calls follow the shape of the dose curve; as a rule, active = well fitted cell-killing curve with a large enough effect; inconclusive = small, poorly fitted or top-dose-only effect, or effect the other way; inactive = flat fitted curve, though single readings scatter.
# System: CAOV3
# Test: Primary qHTS to identify gynecologic anti-cancer compounds using libraries of approved drugs and bioactive compounds (AID 1345084); also: nearly all actives have a fitted effect of over 55% in size
# Conditions: Gynecologic cancer cell panel viability, ATPlite luminescence, 48 h; series mostly up to 57.5 µM; activity change, negative = cytotoxicity: at the top concentration
# Summary of the method: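 Five-concentration response, 48 h; readout is ATP-driven luciferase luminescence.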
# % is scaled to controls: 0 for no effect and ±100 for the full control effect; potency is read from the fitted curve at half-maximal effect.
SMILES,Potency,"activity change, negative = cytotoxicity"
N#Cc1ccc(COc2ccc(-c3cccc4nc(NC(=O)C5CC5)nn34)cc2)cn1,22.4 µM (active),–
CC(C)C[C@@H](N)C(=O)N[C@H]1C(=O)N[C@@H](CC(N)=O)C(=O)N[C@H]2C(=O)N[C@H]3C(=O)N[C@H](C(=O)N[C@H](C(=O)O)c4cc(O)cc(O)c4-c4cc3ccc4O)[C@H](O)c3ccc(c(Cl)c3)Oc3cc2cc(c3O[C@@H]2O[C@H](CO)[C@@H](O)[C@H](O)[C@H]2O[C@H]2C[C@](C)(N)[C@H](O)[C@H](C)O2)Oc2ccc(cc2Cl)[C@H]1O,–,-25.5% [at 25.3 µM] (inactive)
CC(C)(O)C1Cc2c(ccc(C(=O)CCc3ccccc3)c2O)O1 (configuration not stated),10 µM (active),–
CCn1c(=O)c(-c2ccc(-c3cncs3)cc2Cl)cc2cnc(Nc3ccc(N4CCN(C)CC4)cc3)nc21,–,-2.29% (inactive)
COc1cc(CCO)ccc1O[C@@H]1O[C@H](CO)[C@@H](O)[C@H](O)[C@H]1O,–,-1.85% [at 38.5 µM] (inactive)
CC(C)c1cccc(C(C)C)c1NC(=O)Nc1ccc(Sc2ccc([N+](=O)[O-])cc2)cc1,–,-12.7% (inactive)
Oc1cccc(-c2c3nc(c(-c4cccc(O)c4)c4ccc([nH]4)c(-c4cccc(O)c4)c4nc(c(-c5cccc(O)c5)c5ccc2[nH]5)CC4)C=C3)c1,–,-41.5% (inactive)
FC(F)(F)c1ccccc1-c1cc(C(F)(F)F)c2nc(C3=NOC4(CCCCC4)C3)[nH]c2c1,–,0.608% (inactive)
C=C1C(=O)O[C@@H]2[C@H]3C(C)=CC(=O)C3=C(C)[C@@H](OC(=O)/C(C)=C\C)[C@H](O)[C@@H]12,–,-17.3% [at 38.5 µM] (inactive)
CC(C)(C)[C@H](NC(=O)c1ccc(N)c(Cl)c1)C(=O)N1CCC[C@H]1C(=O)N[C@H](C#N)CC(=O)O,–,-20.1% (inactive)
CCOC(=O)c1csc(Nc2ccc(Cl)cc2)n1,–,-35.5% (inactive)
CC(CCC1(O)OC2CC3C4CC=C5CC(O[C@@H]6O[C@H](CO)[C@@H](O[C@@H]7O[C@@H](C)[C@H](O)[C@@H](O)[C@H]7O)[C@H](O)[C@H]6O[C@@H]6O[C@@H](C)[C@H](O)[C@@H](O)[C@H]6O)CCC5(C)C4CCC3(C)C2C1C)CO[C@@H]1O[C@H](CO)[C@@H](O)[C@H](O)[C@H]1O (some centres not stated),–,-11% [at 11.6 µM] (inactive)
CC(=O)O[C@H]1CC(C)(C)CC2[C@]13CO[C@@]21CCC2[C@@]4(C)CC[C@H](O[C@@H]5OC[C@H](O[C@@H]6O[C@H](CO)[C@@H](O)[C@H](O)[C@H]6O[C@@H]6OC[C@@H](O)[C@H](O)[C@H]6O)[C@H](O)[C@H]5O[C@@H]5O[C@H](CO)[C@@H](O)[C@H](O)[C@H]5O)[C@@](C)(CO)C4CC[C@@]2(C)[C@]1(C)C[C@H]3O (some centres not stated),–,-0.697% [at 11.6 µM] (inactive)
CN(C)CCN(Cc1ccc(-c2ccc(CNCCc3ccccc3)cc2)cc1)C(=O)CCC1CCCC1,5.62 µM (active),–
CCC(C)C(=O)OC1C(C)C2(O)C(C=C(CO)CC3(O)C(=O)C(C)=CC32)C2C(C)(C)C12OC(=O)C(C)C (configuration not stated),–,-2.31% [at 25.3 µM] (inactive)
CC(C)NC(=O)N1CC[C@H](N=C2Nc3cc(F)ccc3N(CC(F)F)c3ccc(Cl)cc32)C1,–,-26.1% [at 11.6 µM] (inactive)
O=C(Nc1nnc(-c2ccc3c(c2)OCCO3)o1)C1CCCCC1,–,-27.6% (inactive)
